Beta cell apopt = beta cell apoptosis inhibition; protection from apoptosis, % (no concentration beside the values); actives 0.8% (n = 300,000); INS-1E cytokine-induced death, ATP luminescence, 48 h; percent of positive-control rescue, neutral wells zero;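 active = Every replicate reaches about 75%, or at least half do and their mean reaches it too, limit read from the data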;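 note: higher means more ATP so stronger rescue from cytokine killing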
Jurkat NFkB inh = lowers PMA/ionomycin-induced NF-kB signal in Jurkat cells. PMA/ionomycin-induced NF-kB luciferase reporter, luminescence. inhibition, % at 4 µM. actives 0.53% (n = 330,000); in the data active = inhibition above about 50%
Gli-Sufu antag = blocks Gli-Sufu signaling in a luciferase reporter. Sufu-KO-LIGHT fibroblasts, Gli luciferase reporter luminescence. inhibition, % at 5 µM. actives 0.74% (n = 340,000). AID 588413;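 active = inhibition above about 55%, limit read from the data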
Mdm2-MdmX inh = human Mdm2/MdmX binding inhibition; SaOS-2 split-luciferase Mdm2/MdmX complementation, luminescence; inhibition, % at 8 µM; actives 3% (n = 330,000); AID 485346;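 active = inhibition of at least 50% at 8 µM in the primary screen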
Target sequence (O15151 whole entry, looked up): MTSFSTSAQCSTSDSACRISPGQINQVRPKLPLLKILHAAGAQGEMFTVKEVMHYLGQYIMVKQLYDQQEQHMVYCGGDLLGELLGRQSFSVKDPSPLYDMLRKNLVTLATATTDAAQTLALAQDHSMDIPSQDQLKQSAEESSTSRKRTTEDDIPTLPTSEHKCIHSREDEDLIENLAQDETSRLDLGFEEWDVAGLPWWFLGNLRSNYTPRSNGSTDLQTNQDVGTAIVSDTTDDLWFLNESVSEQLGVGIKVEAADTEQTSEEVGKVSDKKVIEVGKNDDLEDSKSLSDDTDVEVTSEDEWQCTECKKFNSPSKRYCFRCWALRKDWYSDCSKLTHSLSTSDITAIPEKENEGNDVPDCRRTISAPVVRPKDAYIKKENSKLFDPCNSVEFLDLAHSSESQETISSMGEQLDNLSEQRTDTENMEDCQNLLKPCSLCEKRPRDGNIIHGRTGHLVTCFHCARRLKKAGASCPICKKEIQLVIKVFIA
Target sequence (Q00987 whole entry, looked up): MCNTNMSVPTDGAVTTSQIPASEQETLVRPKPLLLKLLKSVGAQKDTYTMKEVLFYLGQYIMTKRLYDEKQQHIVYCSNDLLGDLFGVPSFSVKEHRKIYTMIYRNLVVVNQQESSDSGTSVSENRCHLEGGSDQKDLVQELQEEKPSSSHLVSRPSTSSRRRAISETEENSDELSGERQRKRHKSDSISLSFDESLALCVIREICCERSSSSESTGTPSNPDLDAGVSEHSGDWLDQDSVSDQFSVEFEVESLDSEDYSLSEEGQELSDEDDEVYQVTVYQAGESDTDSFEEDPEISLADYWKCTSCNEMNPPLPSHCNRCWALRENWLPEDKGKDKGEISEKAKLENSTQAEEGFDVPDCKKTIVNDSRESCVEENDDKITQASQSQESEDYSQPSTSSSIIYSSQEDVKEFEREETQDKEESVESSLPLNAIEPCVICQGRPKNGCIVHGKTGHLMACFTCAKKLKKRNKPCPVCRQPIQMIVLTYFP
697 NFkB inh = inhibitors of the PMA/ionomycin-induced NF-kB reporter in 697 B cells; 697 B-cell NF-kB luciferase reporter, 16 h; inhibition, % at 4 µM; AID 435022; actives 0.33% (n = 330,000); in the data active = inhibition above about 35%
Gli antag conf = Gli-SUFU antagonism confirmation, single concentration; inhibition, % at 5 µM; Sufu-KO-LIGHT cells, Gli luciferase reporter, luminescence; shares compounds with Gli-Sufu antag; actives 40% (n = 2,500);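 active = mean inhibition at 5 µM reaching about 45%, limit read from the data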
Gli cytotox = cytotoxicity counter-screen for Gli-SUFU antagonists; shares compounds with Gli-Sufu antag; Sufu-KO-LIGHT cells cytotoxicity, ATP luminescence; cytotoxicity, % at 5 µM; actives 32% (n = 2,500);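 active = mean cytotoxicity at 5 µM above about 25%, limit read from the data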;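 note: cells exposed to compound overnight for roughly 16 to 18 hours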
Wnt3a cs = Wnt3a reporter inhibition counter-screen | AID 651995 | inhibition, % at 6.25 µM | actives 20% (n = 2,500) | shares compounds with Gli-Sufu antag | Wnt-LIGHT cells, Wnt3a-driven luciferase reporter, luminescence;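 active = mean inhibition above about 25%, limit read from the data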
Each line names hits and unclear results; the compound was inactive in the other large screens (follow-up assays come after a bar, where shown). This is a sample that favours compounds with a hit; in the whole collection about 4% have one here.

COc1ccc(CCCC(=O)O)c(C)c1	Gli-Sufu antag 95 | Gli antag conf inactive | Gli cytotox inactive | Wnt3a cs inactive
CC(=O)NC(CCS(C)(=O)=O)C(=O)Nc1cc(Cl)ccc1Cl (centres undefined)	none
Cc1ccc(C)c(NS(=O)(=O)c2ccc3[nH]c(=O)oc3c2)c1	none
Cc1cc2c(cc1S(=O)(=O)CCC(=O)Nc1cccc(C(F)(F)F)c1)OCC(=O)N2	none
COC(=O)c1sc(N)c(C(=O)OC)c1CSc1nnnn1C	Gli-Sufu antag 99 | Gli antag conf inactive | Gli cytotox inactive | Wnt3a cs inactive
CCCCCc1ccc(-c2cn(CCCOCc3ccccc3)nn2)cc1	none
CCCCOC(=O)NC1CCc2cc(OC)c(OC)c(OC)c2-c2ccc(SC)c(=O)cc21 (centres undefined)	Gli-Sufu antag 63.7 (no result: Beta cell apopt, Jurkat NFkB inh, Mdm2-MdmX inh, 697 NFkB inh) | Gli antag conf 53.5 | Gli cytotox 63.8 | Wnt3a cs inactive
CC(=O)c1ccc(NC(=O)Nc2ccc(NS(=O)(=O)c3ccc(C)cc3)cc2)cc1	Gli-Sufu antag 75.2 | Gli antag conf inactive | Gli cytotox inactive | Wnt3a cs 25.0
O=C(c1ccccc1Cl)N1CCC(N2CCC(C(=O)N3CCCC3)CC2)CC1	Gli-Sufu antag 92 | Gli antag conf inactive | Gli cytotox inactive | Wnt3a cs inactive
CC(=O)N1c2ccc(S(=O)(=O)N3CCC(C(=O)N4CCN(c5cccc(C(F)(F)F)c5)CC4)CC3)cc2CC1C (centres undefined)	Beta cell apopt 92, Gli-Sufu antag 74 | Gli antag conf 81 | Gli cytotox 34 | Wnt3a cs inactive
CCOC(=O)c1cnc(Nc2nc3ccccc3o2)nc1CSC(=S)N(CC)CC	Gli-Sufu antag 69 | Gli antag conf inactive | Gli cytotox inactive | Wnt3a cs inactive
CCN1CCN(Cc2ccc(NC(=O)c3cc(NC(=O)C4=NN(c5ccccc5)C(=O)C4)cc(OC)c3)cc2C(F)(F)F)CC1	none
Cc1sc2ncnc(N/N=C/c3cccc(O)c3)c2c1C	none
CN1/C(=C\C(=S)NC(=O)c2ccc([N+](=O)[O-])cc2)C(C)(C)c2ccccc21	Beta cell apopt 102.6, Gli-Sufu antag 61.8 | Gli antag conf inactive | Gli cytotox inactive | Wnt3a cs 25.8
CN(Cc1cnc2nc(N)nc(N)c2n1)c1ccc(C(=O)NC(CCC(=O)O)C(=O)O)c2ccccc12 (centres undefined)	Gli-Sufu antag 58 (no result: Beta cell apopt, Jurkat NFkB inh, Mdm2-MdmX inh, 697 NFkB inh) | Gli antag conf inactive | Gli cytotox 29 | Wnt3a cs inactive
Cc1ccc(C[n+]2cc(-c3ccc(Cl)cc3)n3c2CCC3)cc1	Gli-Sufu antag 76.8 | Gli antag conf 79.0 | Gli cytotox 32.4 | Wnt3a cs inactive
CCOc1ccc(NC(=O)CC(NCc2ccccn2)C(=O)O)cc1 (centres undefined)	none (no result: Beta cell apopt)
CC[n+]1ccccc1/C=C/c1ccc(N(C)C)cc1	Gli-Sufu antag 81 (no result: Beta cell apopt, Jurkat NFkB inh, Mdm2-MdmX inh, 697 NFkB inh) | Gli antag conf 84 | Gli cytotox inactive | Wnt3a cs 40
CCCCC(=O)NC(=S)NNC(=O)c1ccc(OC)cc1	none
COc1cccc(-c2nnc3n2N=C(c2cc(OC)ccc2OC)CS3)c1	none
Cc1ccc(C)c(S(=O)(=O)N2CCN(C(=O)C3CCN(c4ncnc5sc(C)c(C)c45)CC3)CC2)c1	Gli-Sufu antag 73.0 | Gli antag conf inactive | Gli cytotox inactive | Wnt3a cs inactive
Cc1cc(C)n(-c2nc(NC(C)C)nc(NC(C)C)n2)n1	none
O=C(Nc1ccc(Oc2cccc3ccccc23)cc1)c1ccco1	Gli-Sufu antag 97 | Gli antag conf inactive | Gli cytotox inactive | Wnt3a cs inactive
CCc1cc(C(=O)N2CCCC(N3CCN(c4cccc(C(F)(F)F)c4)CC3)C2)n(C)n1 (centres undefined)	Gli-Sufu antag 55.1 | Gli antag conf inactive | Gli cytotox inactive | Wnt3a cs inactive
O=C(NCC1CCCO1)c1nn2c(C(F)(F)F)cc(-c3ccc(Br)o3)nc2c1Br (centres undefined)	Gli-Sufu antag 56 | Gli antag conf inactive | Gli cytotox inactive | Wnt3a cs inactive
Nc1cccc2c1C(=O)N(C(=O)/C=C/c1cccc(Br)c1)C2=O	none (no result: Beta cell apopt, Jurkat NFkB inh, Mdm2-MdmX inh, 697 NFkB inh)
CCOc1cc(S(=O)(=O)n2ccnc2)ccc1Br	none
CCOc1ccccc1NS(=O)(=O)c1cc2c3c(c1)CC(=O)N3CCC2	none
Cc1ccc(CC2SC(=Nc3ccccc3)N(c3ccccc3)C2=O)cc1 (centres undefined)	Gli-Sufu antag 57.9 | Gli antag conf inactive | Gli cytotox inactive | Wnt3a cs inactive
C/C(=N\NC(=O)C(=O)Nc1cccc(Cl)c1)c1ccncc1	Beta cell apopt 81, Gli-Sufu antag 61 | Gli antag conf 59 | Gli cytotox 35 | Wnt3a cs inactive
O=C(Nc1cccc2cccnc12)c1ccc(Cl)cc1Cl	none
Cc1ccc(-c2c[n+](Cc3cccc(Cl)c3)c3n2CCC3)cc1	Gli-Sufu antag 79.3 (no result: Beta cell apopt) | Gli antag conf 82.5 | Gli cytotox 35.8 | Wnt3a cs inactive
Cn1c(N2CCCC2)nc2c1c(=O)n(Cc1ccc(F)cc1)c(=O)n2C	none | Gli antag conf inactive | Gli cytotox inactive | Wnt3a cs inactive
Cn1c(=O)n(Cc2ccc(F)cc2)c(=O)c2c1nc1n2CCCN1Cc1ccccc1	none
COc1cc(/C=N/NC(=O)c2c(-c3c(Cl)cccc3Cl)noc2C)ccc1OCC(N)=O	none (no result: Beta cell apopt)
C[C@@H]1COC(=O)[C@H](NC(=O)OCC2c3ccccc3-c3ccccc32)C/C=C\C[C@@H](CC(=O)N[C@@H](CO)Cc2ccccc2)C(=O)N1	Gli-Sufu antag 59 | Gli antag conf 57 | Gli cytotox inactive | Wnt3a cs inactive
O=C(Nc1nc(-c2cc3ccccc3o2)cs1)c1ccc(S(=O)(=O)N2CCCC2)cc1	none | Gli antag conf 59 | Gli cytotox 30 | Wnt3a cs inactive
Cc1ccc(C(C)C)c(OCC(=O)NNC(=O)Cc2ccc(S(=O)(=O)N3CCOCC3)s2)c1	none
CC(NC(=O)c1cccc(S(=O)(=O)N2CCN(C)CC2)c1)C1CC2CCC1C2 (centres undefined)	Gli-Sufu antag 58 | Gli antag conf inactive | Gli cytotox inactive | Wnt3a cs inactive
Cc1cc(C[n+]2cc(Br)ccc2N)c2ncccc2c1	none | Gli antag conf 53.0 | Gli cytotox 34.4 | Wnt3a cs inactive
CCOc1ccccc1N(C)S(=O)(=O)c1ccc2c(c1)CC(C)N2C(=O)C1CC1 (centres undefined)	Gli-Sufu antag 60 | Gli antag conf inactive | Gli cytotox inactive | Wnt3a cs inactive
CCCn1c(CN2CCN(C(=O)OCC)CC2)nc2cc([N+](=O)[O-])ccc21	none
